# Data taken from PubChem BioAssay (NCATS).
# Several values for one entry are separate records, joined by “and”; a condition that tells them apart may be missing. Identical values can stand only once. Results filed as inconclusive are left out. Activity calls are given as the source filed them. Unless noted, the call rests on the fitted dose curve; in most records, active means well fitted curve in the direction sought with a large enough effect; inconclusive means small, poorly fitted or top-dose-only effect, or another doubt; inactive means no such curve, though single readings can be large; an effect the other way counts as inactive or inconclusive.
# What was measured:
# [1] = Primary qHTS for inhibitors of nuclear receptor binding SET domain protein 2 (NSD2) in an isogenic RCH-ACV NSD2 p.E1099K mutant (9B) (AID 1645876); further: nearly all actives have a fitted effect of over 70% in size; on activity change, negative = viability loss: on the % scale 0 is the no-effect control and ±100 the full control effect
# [2] = Primary qHTS for inhibitors of nuclear receptor binding SET domain protein 2 (NSD2) in an RCH-ACV wild type WT cells (2C) (AID 1645877); further: nearly all actives have a fitted effect of over 70% in size; further: potency means the concentration at half of the fitted maximal effect
# [3] = target: Catechol O-methyltransferase (Homo sapiens) (UniProt P21964); test: Confirmatory Screen for Target Class Profiling of Small Molecule Inhibitors of Methyltransferases (AID 1745852; calls by dose curve; further: potency means the concentration at half of the fitted maximal effect; on activity change, negative = inhibition: on the % scale 0 is the no-effect control and ±100 the full control effect); conditions: MTase-Glo luminescence, SAH detection, recombinant enzyme; measured here: COMT max response; stronger effect = lower value
# Catechol O-methyltransferase (Homo sapiens), sequence (P21964 whole entry, looked up): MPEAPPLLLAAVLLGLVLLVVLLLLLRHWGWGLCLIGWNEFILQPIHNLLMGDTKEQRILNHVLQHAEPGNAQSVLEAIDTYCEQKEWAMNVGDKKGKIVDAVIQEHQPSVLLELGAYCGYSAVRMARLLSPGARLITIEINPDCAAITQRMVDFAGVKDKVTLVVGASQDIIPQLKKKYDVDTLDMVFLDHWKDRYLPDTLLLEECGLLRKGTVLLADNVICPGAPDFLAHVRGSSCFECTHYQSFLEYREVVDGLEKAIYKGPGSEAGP
# [4] = target: Guanidinoacetate N-methyltransferase (Homo sapiens) (UniProt Q14353); test: as above; conditions: activity change, negative = inhibition: at 57.3 µM (top of the series) unless noted
# [5] = target: Nicotinamide N-methyltransferase (Homo sapiens) (UniProt P40261); test: as above; conditions: MTase-Glo luminescence, SAH detection, recombinant enzyme; measured here: NNMT max response; stronger effect = lower value
# Nicotinamide N-methyltransferase (Homo sapiens), sequence (P40261 whole entry, looked up): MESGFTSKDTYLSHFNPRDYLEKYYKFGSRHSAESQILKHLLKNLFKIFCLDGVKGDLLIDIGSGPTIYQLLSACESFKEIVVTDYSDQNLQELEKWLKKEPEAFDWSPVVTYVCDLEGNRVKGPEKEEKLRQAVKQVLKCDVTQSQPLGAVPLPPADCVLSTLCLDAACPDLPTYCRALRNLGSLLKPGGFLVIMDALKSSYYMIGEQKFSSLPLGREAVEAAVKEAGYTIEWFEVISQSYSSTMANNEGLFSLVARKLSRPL
# [6] = target: Rap guanine nucleotide exchange factor 3 (Homo sapiens) (UniProt O95398); test: Confirmatory qHTS for antagonist of cAMP-regulated guanine nucleotide exchange factor 3 (EPAC1) (AID 1645880); conditions: EPAC1 Rap1B-BODIPY-GDP exchange, fluorescence; further: potency means the concentration at half of the fitted maximal effect; nearly all actives have a fitted effect of over 55% in size
# Rap guanine nucleotide exchange factor 3 (Homo sapiens), sequence (O95398 whole entry, looked up): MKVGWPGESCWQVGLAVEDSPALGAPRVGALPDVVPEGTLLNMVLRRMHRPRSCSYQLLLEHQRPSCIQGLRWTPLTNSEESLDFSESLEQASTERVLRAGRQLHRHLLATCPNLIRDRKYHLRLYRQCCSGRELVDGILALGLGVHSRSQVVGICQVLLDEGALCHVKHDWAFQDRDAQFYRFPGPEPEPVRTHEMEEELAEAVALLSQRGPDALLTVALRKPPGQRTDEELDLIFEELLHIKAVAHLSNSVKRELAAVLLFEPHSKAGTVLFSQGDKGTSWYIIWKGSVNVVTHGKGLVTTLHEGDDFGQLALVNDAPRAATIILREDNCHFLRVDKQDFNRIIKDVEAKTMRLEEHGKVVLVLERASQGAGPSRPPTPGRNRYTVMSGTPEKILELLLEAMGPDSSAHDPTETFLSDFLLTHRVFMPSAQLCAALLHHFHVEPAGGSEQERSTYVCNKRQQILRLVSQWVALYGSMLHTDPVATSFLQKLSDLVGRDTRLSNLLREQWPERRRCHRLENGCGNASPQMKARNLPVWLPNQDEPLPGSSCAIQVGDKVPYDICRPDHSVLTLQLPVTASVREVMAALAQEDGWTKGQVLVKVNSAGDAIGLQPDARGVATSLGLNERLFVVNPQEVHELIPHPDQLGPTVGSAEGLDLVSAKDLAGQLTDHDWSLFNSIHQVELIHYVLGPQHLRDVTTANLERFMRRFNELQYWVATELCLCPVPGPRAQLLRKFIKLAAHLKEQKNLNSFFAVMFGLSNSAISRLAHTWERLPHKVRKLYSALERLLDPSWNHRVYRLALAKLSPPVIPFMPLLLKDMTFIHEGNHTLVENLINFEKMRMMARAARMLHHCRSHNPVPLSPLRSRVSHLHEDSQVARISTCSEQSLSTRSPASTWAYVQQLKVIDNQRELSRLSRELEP
# Outline: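 Nucleotide exchange uses 100 nM EPAC1, 250 nM RAP1B-BODIPY-GDP and 50 uM GDP, with compounds in a concentration-titration series. After 5 min at room temperature, fluorescence (480 nm ex/540 nm em) is read every 5 min for 30 min. Data are normalized to control ATA and DMSO.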
# [7] = target: Rap guanine nucleotide exchange factor 3 (Homo sapiens) (UniProt O95398); test: Confirmatory qHTS for agonist of cAMP-regulated guanine nucleotide exchange factor 3 (EPAC1) (AID 1645881);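 further: EPAC1 catalysed release of BODIPY-GDP from Rap1B seen as fluorescence loss; 100% = effect of cAMP agonist control; nearly all actives have a fitted effect of over 75% in size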
# [8] = target: Rap guanine nucleotide exchange factor 4 (Homo sapiens) (UniProt Q8WZA2); test: Confirmatory qHTS for agonist of cAMP-regulated guanine nucleotide exchange factor 4 (EPAC2) (AID 1645884);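 further: nucleotide exchange releases bodipy-GDP from Rap1 and this lowers its fluorescence; on the % scale 0 is the no-effect control and ±100 the full control effect; nearly all actives have a fitted effect of over 65% in size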
# Rap guanine nucleotide exchange factor 4 (Homo sapiens), sequence (Q8WZA2 whole entry, looked up): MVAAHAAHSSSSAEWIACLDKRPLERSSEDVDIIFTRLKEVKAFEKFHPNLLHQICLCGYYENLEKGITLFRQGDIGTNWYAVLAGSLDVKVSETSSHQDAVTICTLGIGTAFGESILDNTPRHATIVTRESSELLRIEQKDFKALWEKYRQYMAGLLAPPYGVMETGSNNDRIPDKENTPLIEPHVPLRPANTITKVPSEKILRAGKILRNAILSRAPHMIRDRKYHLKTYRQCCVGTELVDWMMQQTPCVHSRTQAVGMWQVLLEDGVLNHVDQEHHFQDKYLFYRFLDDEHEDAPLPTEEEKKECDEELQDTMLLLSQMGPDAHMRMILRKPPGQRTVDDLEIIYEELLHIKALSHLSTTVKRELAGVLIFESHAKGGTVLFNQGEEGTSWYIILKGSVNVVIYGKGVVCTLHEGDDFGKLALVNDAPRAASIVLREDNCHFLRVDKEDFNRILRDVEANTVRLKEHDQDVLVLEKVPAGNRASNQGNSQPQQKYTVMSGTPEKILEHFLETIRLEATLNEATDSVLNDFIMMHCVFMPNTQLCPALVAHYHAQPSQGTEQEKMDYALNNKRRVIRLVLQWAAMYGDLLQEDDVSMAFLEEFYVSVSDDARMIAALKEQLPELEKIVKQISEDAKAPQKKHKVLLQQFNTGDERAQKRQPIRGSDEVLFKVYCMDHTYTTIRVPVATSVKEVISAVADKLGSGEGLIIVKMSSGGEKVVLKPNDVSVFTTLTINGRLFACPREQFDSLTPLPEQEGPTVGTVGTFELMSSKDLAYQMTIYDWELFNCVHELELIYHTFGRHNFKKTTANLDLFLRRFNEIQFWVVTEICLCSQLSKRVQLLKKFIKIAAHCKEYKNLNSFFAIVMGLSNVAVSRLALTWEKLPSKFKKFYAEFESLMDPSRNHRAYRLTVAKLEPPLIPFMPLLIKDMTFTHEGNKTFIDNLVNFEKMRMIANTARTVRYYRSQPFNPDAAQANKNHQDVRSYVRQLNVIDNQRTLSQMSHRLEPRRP
# [9] = target: Rap guanine nucleotide exchange factor 4 (Homo sapiens) (UniProt Q8WZA2); test: Confirmatory qHTS for antagonist of cAMP-regulated guanine nucleotide exchange factor 4 (EPAC2) (AID 1645885); further: nearly all actives have a fitted effect of over 25% in size; further: potency means the concentration at half of the fitted maximal effect
# [10] = target: Rap guanine nucleotide exchange factor 3 (Homo sapiens) (UniProt O95398); test: Counterscreen qHTS for antagonist of cAMP-regulated guanine nucleotide exchange factor 3 (EPAC1) (AID 1645888);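 further: fluorescence loss as bound BODIPY-GDP is released from Rap1B; % of control where 0% means no effect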
# From the text: Assay Provider (PI): Xiaodong Cheng Ph.D. The University of Texas Medical Branch, […], TX MLPCN Grant: NS066510 In multi-cellular eukaryotic organisms, the effects of cAMP are transduced by two ubiquitously-expressed intracellular cAMP receptors, the classic protein kinase A/cAMP-dependent protein kinase (PKA/cAPK) and the more recently discovered exchange protein directly activated by cAMP/cAMP-regulated guanine nucleotide exchange factor (EPAC/cAMP-GEF). Both PKA and EPAC are ubiquitously expressed in all tissues, and an increase in intracellular cAMP levels will lead to the activation of both PKA and EPAC. […] This qHTS will be used to screen the Molecular Libraries Small Molecule Repository (MLSMR) as a concentration-titration series using the NCGC unique quantitative screening (qHTS) platform to find activators for EPAC1. […] Activators are identified by monitoring the change in fluorescence signal as the exchanged free BODIPY-GDP has a reduced fluorescence compared to Rap1-bound BODIPY-GDP. […]
# EPAC1 Counterscreen PROTOCOL TABLE SEQUENCE No. (e.g., 1, 2, 3, etc.); […] […] Fluorescence. (Read 1), Ex/Em = 480 nm / 540 nm. […] Fluorescence. (Read 2), Ex/Em = 480 nm/ 540 nm. […] Fluorescence. (Read 3), Ex/Em = 480 nm / 540 nm. […] Fluorescence. (Read 4), Ex/Em = 480 nm / 540 nm. […]
compound,measurement,setting,value
CC1(C)C[C@H]2C3=CCC4[C@@]5(C)CC[C@H](O[C@H]6O[C@H](C(=O)O)[C@@H](O)[C@H](O)[C@H]6O[C@H]6O[C@H](CO)[C@@H](O)[C@H](O)[C@H]6O[C@@H]6O[C@H](CO)[C@@H](O)[C@H](O)[C@H]6O)[C@](C)(CO)C5CC[C@@]4(C)[C@]3(C)CC[C@@]2(C)[C@H](O[C@@H]2OC[C@H](O)[C@H](OC3O[C@H](CO)[C@@H](O)[C@H](O)[C@H]3O)[C@H]2O)[C@@H]1O (stereo not given in full),outcome,[1],inactive [at 9.23 µM]
same,outcome,[2],inactive [at 9.23 µM]
COC(=O)C1=COC(OC2OC(CO)C(O)C(O)C2O)C2C1CC(OC(=O)C(O)CC(=O)O)C2C (stereo not given),Potency,[1],inactive
same,Potency,[2],inactive
same,activity,[3],-63.4%
same,"activity change, negative = inhibition",[4],1.08% [at 29.8 µM]
same,activity,[5],1.84%
OC1COC(OCC2OC(OCCc3ccccc3)C(O)C(O)C2O)C(O)C1O (stereo not given),Potency,[1],inactive
same,Potency,[2],inactive
same,activity,[3],-64.8%
same,"activity change, negative = inhibition",[4],0% [at 29.8 µM]
same,activity,[5],0%
C[C@H]1[C@H](C)CC[C@]2(C(=O)O)CC[C@]3(C)C(=CC[C@@H]4[C@@]5(C)C[C@@H](O)[C@H](O)[C@@](C)(CO)[C@@H]5CC[C@]43C)[C@H]12,Potency,[1],inactive
same,Potency,[2],inactive
CC1=CC(=O)CC(C)(C)C1(O)CCC(C)O (stereo not given),Potency,[1],inactive
same,Potency,[2],inactive
same,activity,[3],-75.7%
same,"activity change, negative = inhibition",[4],2.94%
same,activity,[5],0%
C=C1[C@H]2CC[C@]3(O)[C@@](CC[C@@H]4[C@](C)(C(=O)O)CCC[C@]43C)(C2)[C@H]1OC(=O)/C(C)=C\C,Potency,[1],inactive
same,Potency,[2],inactive
CC1=CC(=O)CC(C)(C)C1CCC(C)OC1OC(COC(=O)c2cc(O)c(O)c(O)c2)C(O)C(O)C1O (stereo not given),Potency,[1],inactive
same,Potency,[2],inactive
same,activity,[3],-58.9%
same,"activity change, negative = inhibition",[4],0% [at 29.8 µM]
same,activity,[5],2.37%
CCN(c1cc(C#CCN2CCOCC2)cc(C(=O)NCc2c(C)cc(C)[nH]c2=O)c1C)C1CCC(N(C)CCOC)CC1 (stereo not given),Potency,[1],inactive
same,Potency,[2],inactive
same,activity,[3],15%
same,"activity change, negative = inhibition",[4],3.71%
same,activity,[5],-20.4%
COc1cc(C(O)C(CO)Oc2ccc(CCCO[C@@H]3O[C@@H](C)[C@H](O)[C@@H](O)[C@H]3O)cc2OC)ccc1O (stereo not given in full),Potency,[1],inactive
same,Potency,[2],inactive
same,activity,[3],-72.8%
same,"activity change, negative = inhibition",[4],-3.44% [at 29.8 µM]
same,activity,[5],-3.89%
C=C(C)[C@H]1C[C@@H](O)C(=C)CC[C@@H](O)C(=C)[C@@H](O)C1,Potency,[1],inactive
same,Potency,[2],inactive
same,activity,[3],-67%
same,"activity change, negative = inhibition",[4],0%
same,activity,[5],4.34%
COCCN(C)Cc1ccc2nc3sc(C(=O)N(C)C4CCCCC4)cn3c2c1,Potency,[1],inactive
same,Potency,[2],inactive
same,activity,[3],-4.7%
same,"activity change, negative = inhibition",[4],0%
same,activity,[5],1.46%
CC1CC(=O)C2=C(O1)OC1(C)CCC3C(C)(C)C=CC(=O)C3(C)C1C2 (stereo not given),Potency,[1],inactive
same,Potency,[2],inactive
same,activity,[3],-45.9%
same,"activity change, negative = inhibition",[4],-4.08%
same,activity,[5],-84.9%
CCOc1ccc(-c2ccc(Cn3c(CC(C)(C)C(=O)O)c(SC(C)(C)C)c4cc(OCc5ccc(C)cn5)ccc43)cc2)cn1,Potency,[1],inactive
same,Potency,[2],inactive
same,activity,[3],-2.5% and 0.78%
same,Potency,[4],inactive
same,"activity change, negative = inhibition",[4],-0.671%
same,activity,[5],-21.6% and -9.46%
CC(=O)NCCCCn1c2c(c3ccccc31)C(=O)NCC2,Potency,[1],inactive
same,Potency,[2],inactive
same,activity,[3],-9.83%
same,"activity change, negative = inhibition",[4],-8.34%
same,activity,[5],-4.05%
COc1ccc(/C=C/C(=O)O[C@@H]2[C@@H](OC(C)=O)[C@@H](OC(C)=O)[C@H](O[C@H]3[C@@H]4C=CO[C@@H](O[C@@H]5O[C@H](CO)[C@@H](O)[C@H](O)[C@H]5O)[C@@H]4[C@@]4(CO)O[C@@H]34)O[C@H]2C)cc1O,Potency,[1],inactive
same,Potency,[2],inactive
same,activity,[3],-68.6%
same,"activity change, negative = inhibition",[4],-5.06% [at 19.1 µM]
same,activity,[5],-11.7%
COC1C2=C(COC2=O)C2(C)CCCC(C)(CO)C2C1OC(=O)c1ccccc1 (stereo not given),Potency,[2],inactive
COC(=O)C1=CO[C@@H](O[C@@H]2O[C@H](COC(=O)/C=C/c3cc(OC)c(O)c(OC)c3)[C@@H](O)[C@H](O)[C@H]2O)[C@@H]2C(CO)=CC[C@H]12,Potency,[1],inactive
same,Potency,[2],inactive
same,activity,[3],-58.2%
same,"activity change, negative = inhibition",[4],-6.4% [at 19.1 µM]
same,activity,[5],-2.91%
COc1cc(/C=C/c2cc(O)cc(O[C@@H]3O[C@H](CO)[C@@H](O)[C@H](O)[C@H]3O)c2)ccc1O,activity,[3],-45%
same,"activity change, negative = inhibition",[4],0.569% [at 29.8 µM]
same,activity,[5],-2.24%
CC1(C)CCC2(C(=O)OC3OC(COC4OC(CO)C(O)C(O)C4O)C(O)C(O)C3O)CCC3(C)C(=CCC4C5(C)CCC(O)C(C)(C(=O)O)C5CCC43C)C2C1O (stereo not given),"activity change, negative = viability loss",[1],0.116% [at 9.23 µM] (inactive)
same,outcome,[2],inactive [at 9.23 µM]
same,activity,[3],-59.6%
same,"activity change, negative = inhibition",[4],2.03% [at 19.1 µM]
same,activity,[5],-5.22%
Nc1c(Br)cc(Br)cc1CNC1CCC(O)CC1 (stereo not given),Potency,[2],inactive
OC[C@H]1O[C@@H](Oc2ccc3c(c2)OC[C@H]2c4cc5c(cc4O[C@@H]32)OCO5)[C@H](O)[C@@H](O)[C@@H]1O,Potency,[2],7.96 µM (active)
CC1=CC(=O)C2C(C)(C)CCCC2(C)C12CCC1(COC(=O)C1)O2 (stereo not given),activity,[3],-85.5%
same,"activity change, negative = inhibition",[4],2.41%
same,activity,[5],-1.78%
COc1cc(C2OCC3C(c4ccc(OC5OC(CO)C(O)C(O)C5O)c(OC)c4)OCC23)ccc1O (stereo not given),Potency,[2],inactive
CC1CC(O)C2(C)C(C(=O)O)=CCCC2C1(C)CCc1ccoc1 (stereo not given),Potency,[1],inactive
same,Potency,[2],inactive
same,activity,[3],-89.3%
same,"activity change, negative = inhibition",[4],2.37%
same,activity,[5],2.05%
NCCOCCOCCNC(=O)Cc1ccc(Nc2nc(NCc3ccc(F)cc3)nc(NCC3CCCCC3)n2)cc1,Potency,[2],16.3 µM (active)
C[C@]12C=CC(=O)C=C1CC[C@@H]1[C@@H]2[C@@H](O)C[C@@]2(C)[C@H]1CC[C@]2(O)C(=O)COC(=O)CCC(=O)O,Potency,[2],0.258 µM (active)
CC(C)(C)NCC(O)COc1cccc2c1CCCC2=O (stereo not given),Potency,[2],4.59 µM (active)
O=C(O)c1cc(O)c2cccc(O)c2c1O[C@@H]1O[C@H](CO)[C@@H](O)[C@H](O)[C@H]1O,Potency,[1],inactive
same,activity,[3],-4.06%
same,Potency,[4],29.8 µM (active)
same,activity,[5],-68.8%
CCCCC(CC)COC(=O)CC(C(=O)OCC(CC)CCCC)S(=O)(=O)O (stereo not given),Potency,[6],35.2 µM (active) and 9.93 µM (active)
same,outcome,[7],inactive
same,outcome,[8],inactive
same,Potency,[9],39.3 µM (active) and 31.2 µM (active)
CC1=C(/C=C/C(C)=C/C=C/C(C)=C/C=C/C=C(C)/C=C/C=C(C)/C=C/C2=C(C)CCCC2(C)C)C(C)(C)CCC1,Potency,[2],18.6 µM (active)
CCCOc1ccn2c(C(C)=O)cc(-c3ccccc3S(C)(=O)=O)c2c1,Potency,[2],18.6 µM (active)
CNC1CCN(C(Cc2cccc(-c3ccncc3)c2)C(=O)c2sc3c(F)ccc(F)c3c2Cl)CC1 (stereo not given),activity,[3],-12.3%
same,Potency,[4],48.2 µM (active)
same,activity,[5],-78%
Cc1[nH]cnc1C1CCN(c2nc3cccc4c3n2CCC4=O)CC1,Potency,[1],inactive
same,Potency,[2],inactive
same,activity,[3],1.4%
same,"activity change, negative = inhibition",[4],0.0241%
same,activity,[5],-9.9%
COc1cc(/C=C/C(=O)O[C@H]2[C@H](OC(=O)/C=C/c3cc(OC)c(O)c(OC)c3)O[C@H](CO[C@@H]3O[C@H](CO)[C@@H](O)[C@H](O)[C@H]3O)[C@@H](O)[C@@H]2O)ccc1O,Potency,[1],inactive
same,Potency,[2],inactive
same,activity,[3],-52.5%
same,"activity change, negative = inhibition",[4],0.645% [at 19.1 µM]
same,activity,[5],-4.49%
CCC(=O)O[C@]1(C(=O)CCl)[C@@H](C)C[C@H]2[C@@H]3C[C@H](F)C4=CC(=O)C=C[C@]4(C)[C@@]3(F)[C@@H](O)C[C@@]21C,Potency,[2],inactive
CC(C)C(=O)OCC(=O)[C@@]12O[C@H](C3CCCCC3)O[C@@H]1C[C@H]1[C@@H]3CCC4=CC(=O)C=C[C@]4(C)[C@H]3[C@@H](O)C[C@@]12C,Potency,[2],0.0209 µM (active)
COc1cc(/C=C/C(=O)OC2CC(OC(C)=O)C(OC(C)=O)C3C2CCC2C(=O)OC(c4ccoc4)CC23C)ccc1O[C@@H]1O[C@H](CO)[C@@H](O)[C@H](O)[C@H]1O (stereo not given in full),Potency,[2],inactive
CC(C)(C)NC(=O)[C@@H]1C[C@@H]2CCCC[C@@H]2CN1C[C@@H](O)[C@H](Cc1ccccc1)NC(=O)[C@H](CC(N)=O)NC(=O)c1ccc2ccccc2n1,outcome,[7],inactive
same,outcome,[8],inactive
same,Potency,[9],inactive
same,outcome,[10],inactive
